This note sets out measurements from PubChem BioAssay AID492998 (Southern Research Specialized Biocontainment Screening …, 2010).

The campaign covered roughly 2,300 compounds. About 550 (24%) were called active. The rule behind the calls is not given here. Not all results are given here. Results with a measured potency or affinity are listed apart.

What is called viability is a read-out of living cells in per cent, often relative to untreated cells.

The nature of the test: Vero E6 cell cytotoxicity, dose response, cytotoxicity control for non-replicating M. tuberculosis project, secondary assay (AID 492998).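 Note: 100% = vehicle-treated cells and 0% = background wells.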 To be noted: series mostly up to 20 µM; viability: at the top concentration.
In the case of `CC[n+]1c(/C=C(\C)Nc2ccccc2)sc2ccccc21`, the “viability” value is 99.1% (inactive).
Turning to `CC(C)(C)c1cc(CN2CCN(CCO)CC2)cc(C(C)(C)C)c1O`, the “viability” value is 110% (inactive).
For the compound `COc1ccc(-c2noc(CCC(=O)Nc3cccc(C)c3)n2)cc1`, the “viability” value is 106% (inactive).
For `Cc1ccc2c(CC(=O)OCC(=O)Nc3ccc(Cl)cn3)coc2c1`, the “viability” value is 87.6% (inactive).
The same measure for `CC(C)OC(=O)COc1ccc(-c2ccccc2)cc1`: 104% (inactive).
For `OC(CNCCc1ccc(C(F)(F)F)cc1)COc1ccc2ccccc2c1` (configuration not stated), the “viability” value is 95.2% (inactive).
`Cc1noc(C)c1COc1ccc(C(=O)Nc2ccccn2)cc1`: the “viability” value was 106% (inactive).
In the case of `N#Cc1nc(-c2ccc(OCc3ccccc3)cc2)oc1NCCCn1ccnc1`, the “viability” value is 85.7% (inactive).
Turning to `CC1=NN(C(=O)c2csc(C)c2)C(O)(C(F)(F)F)C1` (configuration not stated), the “viability” value is 99.1% (inactive).
`O=C(c1ccccc1[N+](=O)[O-])N1N=C(c2ccccc2)CC1(O)C(F)(F)F` (configuration not stated): the “viability” value is 102% (inactive).
As for `CC1=NN(C(=O)c2csc(C(C)C)c2)C(O)(C(F)(F)F)C1` (configuration not stated), the “viability” value was 91.2% (inactive).
For `CC1=NN(C(=O)c2ccc(Cn3nc(C)c(Br)c3C)cc2)C(O)(C(F)(F)F)C1` (configuration not stated), the “viability” value is 91.5% (inactive).
Consider `CC(=O)N(c1nnc(-c2ccc(C)cc2)s1)C1CCCC1`, for which the “viability” value is 98% (inactive).
On to `COc1ccc(-c2nnn(Cc3ccccc3)n2)cc1`, for which the “viability” value is 94.7% (inactive).
With `Cc1nnc(N/N=C/c2ccc(-c3ccc(Br)cc3)o2)n1N`, the “viability” value is 104% (inactive).
With `O=C(OCC(=O)N1CCC(c2ccccc2)=N1)c1ccc([N+](=O)[O-])s1`, the “viability” value was 93.3% (inactive).
Next, `O=C(NCCCN1CCOCC1)c1ccc(CSc2ccc(Cl)cc2)cc1`: 84% (inactive); `O=C(OCn1nnc2ccccc2c1=O)c1ccc(Br)o1`: 92.8% (inactive); `COc1cccc(C(=O)OCn2nnc3ccccc3c2=O)c1OC`: 105% (inactive).
On to `C=CCOc1ccc(CNCCO)cc1OCC`, for which the “viability” value was 98.3% (inactive).
For `CCc1cc(OCCCCNCc2ccccc2)ccc1Cl`, the “viability” value is 81.4% (inactive).
Consider `CCCn1nnnc1NCc1ccc(CC)cc1`, for which the “viability” value is 105% (inactive).
Take `O=C(CCCSc1nc2ccccc2s1)NCc1ccco1`: the “viability” value is 89.1% (inactive).
For the compound `CC(C)CCC1=NN(C(=O)c2ccco2)C(O)(C(F)(F)F)C1` (configuration not stated), the “viability” value is 97.2% (inactive).
For the compound `O=C1CC(=O)CC(c2ccccc2)C1`, the “viability” value is 86.2% (inactive).
Take `Cc1cccc(N2CCN(Cc3ccc([N+](=O)[O-])o3)CC2)c1C`: the “viability” value is 90.5% (inactive).
With `CCCC(=O)N1CCC(Cc2ccccc2)CC1`, the “viability” value is 100% (inactive).
Regarding `NC1=NC[C@H](Cc2ccccc2)N1CCCCC1CCCCC1`, the “viability” value is 89.4% (inactive).
`CCc1ccc(N2CCN(CCNC(=O)Nc3ccc(OC)cc3)CC2)cc1`: the “viability” value was 91.2% (inactive).
In the case of `COc1ccc(-c2cc(C(F)(F)F)nc(S(C)(=O)=O)n2)cc1`, the “viability” value was 88.1% (inactive).
Turning to `CC(=O)Oc1c(-c2ccco2)oc2ccccc2c1=O`, the “viability” value was 93.2% (inactive).
`O=C(Oc1c(-c2ccco2)oc2ccccc2c1=O)c1cccnc1`: the “viability” value was 101% (inactive).
The same measure for `Cc1ccc2c(C)ccc(O)c2n1`: 109% (inactive).
In the case of `Cc1cccc(NCc2nnc(-c3ccccc3)o2)c1C`, the “viability” value was 103% (inactive).
With `CC(C)(C)C(=O)COc1ccccc1[N+](=O)[O-]`, the “viability” value is 81.5% (inactive).
The same measure for `CCCCNC(=O)Nc1nnc(-c2ccc(OCC)cc2)o1`: 87.6% (inactive); for `CCOc1ccc(C(=O)Nc2nnc(C3=COCCO3)o2)cc1`: 78.7% (inactive); for `COc1cccc(C(=O)OCC(=O)Nc2nnc(-c3ccccc3)o2)c1`: 93.5% (inactive).
For `CCS(=O)(=O)c1ncc(Cl)c(C(=O)Nc2ccc(S(=O)(=O)N(C)c3ccccc3)cc2)n1`, the “viability” value was 90.6% (inactive).
Next, `CCOc1ccccc1C(=O)OCC(=O)Nc1nnc(-c2ccccc2)o1`: 89.8% (inactive); `Cc1cccc(C(=O)Nc2nnc(-c3cccnc3)o2)c1`: 79.9% (inactive); `O=C(Nc1nnc(-c2ccc3c(c2)CCCC3)o1)c1c(F)cccc1F`: 97.8% (inactive).
The same measure for `c1ccc(-c2nnc(SCc3cn4ccsc4n3)o2)cc1`: 92.4% (inactive).
As for `CCS(=O)(=O)c1ncc(Cl)c(C(=O)Nc2ccc(C)cc2)n1`, the “viability” value is 81.6% (inactive).
Next, `CCCCn1c(N)c(-c2nc3ccccc3o2)c2c([N+](=O)[O-])nn(CC)c(=O)c21`: 91.8% (inactive); `CCOC(=O)c1sc(NC(=O)CCN2CC(C)OC(C)C2)c(C(=O)OCC)c1C` (configuration not stated): 91.1% (inactive).
As to `CCCNC(=O)NC(=O)COc1ccc(-c2ccc(C#N)cc2)cc1`, the “viability” value was 100% (inactive).
As for `Cc1ccc(NCCC(=O)c2cccs2)cc1Cl`, the “viability” value is 99.2% (inactive).
The same measure for `Cc1ccc(Sc2ncccc2N)cc1`: 89.9% (inactive).
In the case of `Oc1ccccc1CN1CCCC(N2CCN(c3cccc(C(F)(F)F)c3)CC2)C1` (configuration not stated), the “viability” value is 81.8% (inactive).
For `C/C(=N\Nc1ccc(Cl)cc1)c1ccccn1`, the “viability” value was 97.2% (inactive).
Next, `C/C(=N\Nc1cccc2cccnc12)c1ccccn1`: 74.1% (inactive); `O=C(CCc1c[nH]c2ccccc12)Nc1ncccc1O`: 108% (inactive); `COc1cc(/C=N/NC(=O)c2ccccn2)ccc1OC(=O)c1cccs1`: 119% (inactive).
The same measure for `CC(C)c1ccc(/C=N/NC(=O)c2ccccn2)cc1`: 81.8% (inactive); for `CC(/C=C\C=C\c1ccccc1)=N\NC(=O)c1cncc(Br)c1`: 91.5% (inactive).
Next, `Cc1ccnc(NC(=O)CCc2c[nH]c3ccccc23)c1`: 103% (inactive).
For the compound `COc1ccc2oc(=O)c(/C(C)=N/NC(=O)c3ccncc3)cc2c1`, the “viability” value is 87.7% (inactive).
For `CCCn1nnnc1NC(=O)COc1ccc(Br)cc1`, the “viability” value is 104% (inactive).
On to `Cc1ccccc1-n1c(C)cc(/C=N/NC(=O)c2ccncc2)c1C`, for which the “viability” value was 96% (inactive).
Next, `O=[N+]([O-])c1ncccc1Oc1nc(-c2cccnc2)nc2ccccc12`: 97.2% (inactive); `Clc1ccccc1OCc1nnc(-c2ccccc2)o1`: 100% (inactive).
On to `CCOC(=O)/C=C1\Nc2ccccc2OC1=O`, for which the “viability” value is 81.8% (inactive).
In the case of `N=c1oc2ccccc2cc1C(=O)Nc1ccccc1`, the “viability” value is 91.1% (inactive).
Take `N#CC(C(=O)Nc1ccccc1)=C1Nc2ccccc2N1`: the “viability” value is 101% (inactive).
As to `Cc1ccc(OC(=O)c2ccc(Br)o2)cc1`, the “viability” value was 98.4% (inactive).
With `CCC(=O)c1ccc(OCC(=O)OCC(=O)c2cc(C)n(C3CC3)c2C)cc1`, the “viability” value was 97.4% (inactive).
Turning to `CC(C)(C)NCc1cc(Br)ccc1OCc1cccs1`, the “viability” value was 108% (inactive).
On to `O=C(OCC(=O)N1CCN(c2ccccc2)CC1)c1cnc(Cl)c(Cl)c1`, for which the “viability” value was 88.3% (inactive).
As for `O=C(NCc1ccco1)c1nc2ccccc2s1`, the “viability” value is 96.5% (inactive).
For the compound `O=C1CC(N2CCN(c3ccccc3)CC2)C(=O)N1CCc1ccccc1` (configuration not stated), the “viability” value was 102% (inactive).
For `COC(=O)COc1ccc(-c2ccccc2)cc1C=O`, the “viability” value is 99.3% (inactive).
With `CC(C)(O)C#Cc1ccc(C(=O)Nc2ccc3c(c2)OCO3)s1`, the “viability” value is 99.3% (inactive).
For `O=C(Nc1nc2ccccc2[nH]1)c1cccc([N+](=O)[O-])c1`, the “viability” value was 98.3% (inactive).
As for `O=[N+]([O-])c1ccc2nc(SCc3cn4ccccc4n3)[nH]c2c1`, the “viability” value was 101% (inactive).
Take `N/N=C(/Cc1nc2ccccc2[nH]1)c1ccc([N+](=O)[O-])cc1`: the “viability” value is 106% (inactive).
For `C#CCSc1nnc(-c2ccc([N+](=O)[O-])cc2)o1`, the “viability” value was 100% (inactive).
